# The supplement of paper PMC5919970
# Where a name gives a salt, the structure may show the parent alone. In all, about 2,000 compounds were measured (“fractional viability relative to vehicle”: median about 0.91, lowest 2% from about 0.045 on). Shown is part of a subset that was picked to be rich in the lowest values.
# Tested on: TYKNU
# Test: fractional viability relative to vehicle; TYKNU is a high-grade serous ovarian cancer line; higher = less growth inhibition
# Conditions: 72 h
# Procedure, shortened: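 TYKNU control cells or lentiCRISPRv2 knockout derivatives were seeded at 500 cells per well into drug-stamped 384-well plates holding a ~2100-compound library at 2 or 10 μM, in duplicate. Cells were grown at 37 °C in 5% CO2 in RPMI 1640 with 10% FBS, and drug treatment lasted 72 h. Viability was read by Cell Titer Glo luminescence. Duplicate treatment wells were averaged and normalised to duplicate control wells from the same plate position.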
# [1] = 2uM, genotype: DNM1L knockout (sgDNM1L #1)
# [2] = 2uM, genotype: sgCTRLA1 (non-targeting control)
# [3] = 10uM, genotype: DNM1L knockout (sgDNM1L #1)
# [4] = 10uM, genotype: sgCTRLA1 (non-targeting control)
SMILES,fractional viability [1],fractional viability [2],fractional viability [3],fractional viability [4]
CCN(CC)C(=O)c1ccc(C2=CC3(CCNCC3)Oc3cccc(O)c32)cc1,1.05,1.03,0.914,0.931
C[C@@H]1O[C@@H](O[C@H]2C[C@@H](O)[C@]3(CO)[C@H]4[C@H](O)C[C@]5(C)[C@@H](C6=CC(=O)OC6)CC[C@]5(O)[C@@H]4CC[C@]3(O)C2)[C@H](O)[C@H](O)[C@H]1O [Ouabain],0.05,0.0369,0.0346,0.0311
N#C[C@H](O[C@@H]1O[C@H](C(=O)O)[C@@H](O)[C@H](O)[C@H]1O)c1ccccc1 [Laetrile],0.984,1.23,0.709,1.16
COc1cc(-n2c(=S)[nH]c3ccccc3c2=O)c(Cl)cc1Cl [Mdivi-1],0.879,0.994,0.654,0.851
Cc1cccc(C)c1NC(=O)CN1CCCC1=O [Nefiracetam],0.909,1.08,1.02,1.16
CC(C)N(CCNC(=O)CN1CCCC1=O)C(C)C [Pramiracetam],0.94,1.16,0.882,1.02
C[C@@H]1[C@H](O)[C@@H](C)/C=C/C=C/CC/C=C/C=C/C=C/C=C/[C@H](O[C@H]2O[C@@H](C)[C@H](O)[C@@H](N)[C@H]2O)C[C@@H]2O[C@](O)(C[C@@H](O)[C@H](O)CC[C@@H](O)C[C@@H](O)C[C@@H](O)CC(=O)O[C@H]1C)C[C@H](O)[C@H]2C(=O)O [Nystatin (Fungicidin)],0.929,1.11,0.854,1.03
O=C(O)c1nn(Cc2ccc(Cl)cc2Cl)c2ccccc12 [Lonidamine],0.961,1.06,0.87,1.16
Cc1sc2c(c1C)C(c1ccc(Cl)cc1)=N[C@@H](CC(=O)OC(C)(C)C)c1nnc(C)n1-2,0.37,0.516,0.278,0.394
O=C(O)CNC(=O)c1c(O)c2ccccc2n(Cc2ccccc2)c1=O,1.04,1.17,0.762,1
O=c1[nH]c2ccc(Cl)cc2c(N[C@@H]2CN3CCC2CC3)c1-c1nc2ccccc2[nH]1,0.154,0.195,0.0777,0.0446
O=S(=O)(CC1CS1)c1ccc(Oc2ccccc2)cc1 (stereo not drawn),0.744,0.851,0.163,0.172
C[C@](O)(COc1ccc(C#N)cc1)C(=O)Nc1ccc(C#N)c(C(F)(F)F)c1,1,1.13,0.879,1.03
CCN1CCN(C(=O)Cc2ccc(Nc3ncc(F)c(Nc4ccc(C(=O)Nc5ccccc5Cl)cc4)n3)cc2)CC1 [Aurora A Inhibitor I],0.904,0.926,0.0479,0.0775
NC(=O)CN1CC(O)CC1=O (stereo not drawn) [Oxiracetam],0.755,1.16,0.688,0.976
C#C[C@]1(O)C=C[C@H]2[C@@H]3CCC4=CC(=O)CC[C@@H]4[C@H]3CC[C@@]21CC [Gestodene],1.13,1.04,0.861,0.945
CC1=C(O)C(=O)C=C2C1=CC=C1[C@@]2(C)CC[C@@]2(C)[C@@H]3C[C@](C)(C(=O)O)CC[C@]3(C)CC[C@]12C [Celastrol],0.0457,0.0557,0.0154,0.0139
CC(C)(C)c1cc(C=C(C#N)C#N)cc(Br)c1O,1.21,1.08,1.09,0.939
CCOc1ccccc1-n1c(C(C)N2CCN(C(=O)COc3ccc(Cl)cc3)CC2)nc2ccccc2c1=O (stereo not drawn) [Erastin],0.123,0.0716,0.0411,0.0416

SMILES,fractional viability [1],fractional viability [2],fractional viability [3],fractional viability [4]
O=[N+]([O-])/C=C/c1ccc2c(c1)OCO2,0.362,0.336,0.0604,0.0474
Cc1cccc(C(C)c2c[nH]cn2)c1C (stereo not drawn) [Medetomidine HCl],1.09,1.09,0.755,1.03
O=[N+]([O-])c1ncc[nH]1 [Azomycin],0.753,1.09,0.757,0.975
CC[C@H](C)[C@@H]([C@@H](CC(=O)N1CCC[C@H]1[C@H](OC)[C@@H](C)C(=O)N[C@H](C)[C@@H](O)c1ccccc1)OC)N(C)C(=O)[C@@H](NC(=O)[C@@H](NC)C(C)C)C(C)C [Monomethyl auristatin E (MMAE)],0.0977,0.0889,0.0769,0.0612
Cc1cccc([C@H](C)c2c[nH]cn2)c1C [Dexmedetomidine],1.06,1.23,0.8,1.05
CCCCCCCCCCCCCCCC[n+]1ccccc1 [Cetylpyridinium Chloride],0.216,0.196,0.0152,0.0105
Cc1ccccc1-n1c(Cn2ncc3c(N)ncnc32)nc2cccc(C)c2c1=O,0.87,1.14,0.731,1.15
CCc1c(C(=O)C(N)=O)c2c(OCC(=O)O)cccc2n1Cc1ccccc1,1.09,1.02,0.94,0.973
Cn1cc(C2=C(c3cn(C4CCN(Cc5ccccn5)CC4)c4ccccc34)C(=O)NC2=O)c2ccccc21,0.952,0.961,0.948,0.916
Cc1cc(C(C#N)c2ccc(Cl)cc2)c(Cl)cc1NC(=O)c1cc(I)cc(I)c1O (stereo not drawn) [Closantel],1.13,1.17,0.948,1.1
Cc1cc(C(C#N)c2ccc(Cl)cc2)c(Cl)cc1NC(=O)c1cc(I)cc(I)c1O (stereo not drawn) [Closantel Sodium],0.98,1.19,0.879,0.97
COc1ccc(C[C@H]2NC[C@H](O)[C@H]2OC(C)=O)cc1 [Anisomycin],0.109,0.0785,0.118,0.0319
COc1cc(C)[nH]c(=O)c1CNC(=O)c1c(C)n([C@H](C)C2CCOCC2)c2ccccc12,0.85,0.972,0.755,0.698
CCc1cc2c(s1)-n1c(C)nnc1CN=C2c1ccccc1Cl [Etizolam],0.778,1,0.707,0.96
CC(C)(C)[C@]1(O)CC2OC(=O)CC23C(=O)OC2OC(=O)[C@H](O)C231 (stereo partly drawn) [Bilobalide],0.854,1.09,0.975,1.11
O=C1CCC[C@@H]2[C@H]3CCCN4CCC[C@@H](CN12)[C@@H]34 [(+)-Matrine],0.865,1.03,0.795,1
COc1cc([C@@H]2c3cc4c(cc3[C@H](O)[C@H]3COC(=O)[C@@H]23)OCO4)cc(OC)c1OC [Picropodophyllin (PPP)],0.139,0.142,0.121,0.0713
O=C(NCC1CCOCC1)c1cnc(Nc2ccc(Cl)cc2Cl)nc1C(F)(F)F,1.03,1.32,0.768,1.19
